Among all 360,000 compounds or so, about 25,000 (6.9%) were called active. Another 9% or so got no clear call; they are omitted. This excerpt belongs to a sample that is enriched for actives. A number with no mark means an inactive call. Calls follow the shape of the dose curve; as a rule, active = well fitted inhibition curve with a large enough effect; inconclusive = small, poorly fitted or top-dose-only effect; inactive = flat fitted curve, though single readings scatter.

The values below come from PubChem BioAssay AID588342 (National Center for Advancing Translational Sciences (NCATS), 2011).

Luciferin 4-monooxygenase (Photinus pyralis), sequence (P08659 whole entry, looked up): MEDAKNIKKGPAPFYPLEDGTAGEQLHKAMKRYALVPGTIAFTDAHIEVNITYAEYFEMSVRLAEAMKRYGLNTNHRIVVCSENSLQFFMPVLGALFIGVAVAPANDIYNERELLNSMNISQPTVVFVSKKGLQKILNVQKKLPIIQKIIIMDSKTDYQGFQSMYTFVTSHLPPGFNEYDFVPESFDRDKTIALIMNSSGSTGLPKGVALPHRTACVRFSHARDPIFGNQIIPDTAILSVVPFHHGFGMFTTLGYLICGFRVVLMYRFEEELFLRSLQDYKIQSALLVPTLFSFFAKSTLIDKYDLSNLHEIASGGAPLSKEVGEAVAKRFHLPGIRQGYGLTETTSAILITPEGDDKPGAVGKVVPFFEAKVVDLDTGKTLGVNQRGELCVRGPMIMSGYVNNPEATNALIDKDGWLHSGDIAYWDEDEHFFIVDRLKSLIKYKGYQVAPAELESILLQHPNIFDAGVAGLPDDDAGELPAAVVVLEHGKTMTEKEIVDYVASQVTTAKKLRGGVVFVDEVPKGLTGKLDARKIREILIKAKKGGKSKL

This assay addresses Luciferin 4-monooxygenase (Photinus pyralis) (UniProt P08659). Kind of assay: qHTS profiling assay for firefly luciferase inhibitor/activator using purifed enzyme and Km concentrations of substrates (counterscreen for miR-21 project). Also: nearly all actives have a fitted effect of over 55% in size.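 As to activity change, negative = inhibition: plate controls were vehicle for no effect and reference inhibitor for full effect.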 To be noted: purified FLuc, luminescence inhibition; series mostly up to 57.5 µM; activity change, negative = inhibition: at the top concentration. From the text:
MLPCN Grant: 1 R21 NS059478-01 (miR-21 grant) Assay Provider: NCGC NCGC Assay Overview: Firefly (Photinus pyralis) luciferase is one of the most commonly used transcriptional reporters for a number of reasons. It is considered one of the more dynamically responsive reporters -that is, responsive to changes in reporter transcription - as it requires no post-translational modifications and is enzymatically active directly after protein synthesis (Wood, 1998). Additionally, the half-life of the luciferase protein is short relative to other reporter-gene products (Wood, 1995). Whereas reporters with long half-lives potentially allow for increased signal due to accumulation of reporter-gene product, once accumulated in the cell, dynamic changes in reporter-gene expression may be difficult to detect(Fan and Wood, 2007; Almond et al., 2004). It has been shown that wild-type P. pyralis luciferase has a half-life of approximately […] hours in mammalian cells (Thompson et al., 1991). Firefly luciferase reporter-gene assays are also generally considered one of the most sensitive assay types (Wood, 1995; Wood, 1998). Although light produced in a bioluminescence reaction is of lower intensity than that produced during fluorescence emission, this is offset by little to no background light inherent to luminescent assays. Thus the luciferase reporter can be expressed at much lower levels than fluorescent proteins while still providing robust signal. # However, it was initially observed, in 1991, by Thompson et al., that compounds that resemble the substrates of firefly luciferase (FLuc) can act as competitive inhibitors of the enzyme, and that these compounds, upon interaction with luciferase in the cell, can actually stabilize the protein and increase its half-life. Accumulated intracellular FLuc protein can be measured as an increase in luminescence signal, upon addition of detection reagents (which contain high concentrations of FLuc substrates) commonly used in high-throughput screening. In cell-based reporter gene assays that use FLuc as the reporter gene to quantitate the potential influence of a given compound against the target biology, this apparent increase in luminescence can mistakenly be interpreted as identification of a compound that is active against the target of interest. This is the case for the miR-21 FLuc reporter gene assay used to identify inhibitors of the miR-21 pathway (PubChem AID 2289) - compounds of interest will inhibit miR-21 biogenesis/expression or activity, and are identified by causing an increase in luminescence, due to increased FLuc translation. However, FLuc inhibitory compounds that stabilize the FLuc protein will give an identical read-out, making it difficult to distinguish compounds that are active against the target from those active against FLuc. Previous profiling work to determine the prevalence of compounds that affect FLuc enzymatic activity (PubChem AID 411) identified that ~3% of the MLSMR library (then at ~72K) inhibited FLuc. […] Since the MLSMR had grown to ~350K compounds, and since it was expected that a significant percentage of compounds found active in the miR-21 FLuc assay would be FLuc inhibitors, the library was screened for activity against FLuc using a biochemical assay of purified FLuc and KM concentrations of FLuc substrates (D-luciferin and ATP).
NCGC Assay Protocol Summary: Reagents: 50mM Tris acetate, pH 7.5; 10mM Mg acetate; 10uM D-luciferin (Sigma #L9504); 10uM ATP; 0.01% Tween-20; 0.05% BSA; 10nM P. pyralis luciferase (Sigma #L9506) Control compounds used were two known firefly luciferase inhibitors (compounds (2) and (5) in Auld et al., 2010), and DMSO. […]
For orientation: In qHTS, concentration-response curves come from the screen itself.
Regarding `COc1ccc(C(=O)Nc2cccc(S(C)(=O)=O)c2)cc1`, the Potency was 16.9 µM (active).

Regarding `COc1ccc(C2NC(=O)N(C)C3=C2C(=O)N(c2ccc(C(=O)O)cc2)C3)cc1` (centres undefined), the “activity change, negative = inhibition” value was -6.88%.

With `Cc1nnsc1C(=O)Nc1cccc(Cl)c1C`, the “activity change, negative = inhibition” value was -3.55%.

Regarding `Cc1ccc(NC(=O)c2ccc(Oc3ncccn3)cc2)cc1`, the Potency is 15.1 µM (active).

`CCOC(=O)c1cc(C)sc1NC(=O)C1CCC1`: the “activity change, negative = inhibition” value is 1.17%.

Regarding `O=C(NCc1ccccc1)c1cccc(NC(=O)N2CCSc3ncccc32)c1`, the “activity change, negative = inhibition” value was 2.63%.

Consider `CC1(C)NC(=O)N(CC(=O)N2CCN(S(=O)(=O)c3ccccc3F)CC2)C1=O`, for which the “activity change, negative = inhibition” value is 3.62%.

Consider `CC(C)c1ccc(-c2noc(C3CCCN(S(C)(=O)=O)C3)n2)cc1` (centres undefined), for which the Potency is 19 µM (active).

For `CC(=O)Oc1ccc(C)cc1N1C(=O)c2ccc(C(=O)O)cc2C1=O`, the “activity change, negative = inhibition” value is -5.61%.

Consider `CCc1ccc(CN(C)Cc2nc(Cc3ccccc3)no2)nc1`, for which the “activity change, negative = inhibition” value was 3.54%.

Consider `COc1ccc(NC(=O)c2cccc3c2C(=O)N(CC2CCCO2)C3)cc1OC` (centres undefined), for which the Potency was 26.9 µM (active).

`CCc1ccc(CNC(=O)c2cc3cc4ccc(OC)cc4nc3o2)cc1`: the “activity change, negative = inhibition” value is -1.47%.

With `NC(=O)c1ccsc1NC(=O)COC(=O)COc1ccc(C=O)cc1`, the “activity change, negative = inhibition” value is 6.4%.

On to `CCCCCn1c(=O)[nH]c2cc(C(=O)NCCCN3CCCCC3C)ccc2c1=O` (centres undefined), for which the “activity change, negative = inhibition” value was 2.1%.

With `O=C(Nc1cc(C(F)(F)F)ccc1Cl)c1nc2ccccc2nc1N1CCCCC1`, the “activity change, negative = inhibition” value was 0.203%.

Regarding `Cc1cnc(NC(=O)Cn2cnc3c2c(=O)n(C)c(=O)n3C)s1`, the “activity change, negative = inhibition” value is -0.119%.

With `CCCCn1c(SCc2ncc(-c3ccccc3)o2)nc2cc(S(N)(=O)=O)ccc21`, the “activity change, negative = inhibition” value was -17.5%.

Consider `COc1ccccc1N1CCN(/N=C/c2ccc(O)cc2O)CC1`, for which the Potency is 7.57 µM (active).

With `COc1cccc(N(CC(=O)Nc2cccc(N(C)S(C)(=O)=O)c2)S(C)(=O)=O)c1`, the “activity change, negative = inhibition” value is 1.64%.

In the case of `O=S(=O)(c1ccc2nc(N3CCN(c4cccc(Cl)c4)CC3)ccc2c1)N1CCCCC1`, the “activity change, negative = inhibition” value was 0.918%.

With `Cc1ccc(NS(=O)(=O)c2ccc3c(c2)CC(=O)N3)cc1Cl`, the “activity change, negative = inhibition” value is -14.3%.

With `CC[C@H](C)C(=O)N[C@H]1CCCN1C(=O)/C=C/c1ccccc1`, the “activity change, negative = inhibition” value was 4.5%.

Regarding `CC(C)(c1ccccc1)c1ccc(OCCN2CCCC2)cc1`, the “activity change, negative = inhibition” value is 0.0605%.

On to `CCOC(=O)c1ccc(N2C(=O)c3n[nH]c(C)c3C2c2ccc(O)c(OC)c2)cc1` (centres undefined), for which the “activity change, negative = inhibition” value was 6.1%.

Take `Cc1ccccc1C1=N/C(=C/c2cccnc2)C(=O)O1`: the Potency was 8.49 µM (active).

Take `COc1ccc(OC)c(NC(=O)Cn2c(=O)n(Cc3ccccc3)c(=O)c3ccccc32)c1`: the “activity change, negative = inhibition” value is -0.577%.

In the case of `COc1cc(Nc2nc(-c3ccc(OC)c(OC)c3)nc3ccccc23)cc(OC)c1`, the “activity change, negative = inhibition” value is -16.2%.

Regarding `COc1ccc(CCNc2nc(-c3ccc(F)cc3)cc(C(F)(F)F)n2)cc1OC`, the “activity change, negative = inhibition” value was 2.3%.

Turning to `NC(=O)COc1ccc(C23CC4CC(CC(C4)C2)C3)cc1`, the Potency is 12 µM (active).

Turning to `CCc1ccc(NC(=O)CN2C(=O)CSC2=O)cc1`, the Potency is 10.7 µM (active).

Take `C=CCn1c(=O)c(C(=O)Nc2ncccc2O)c(O)c2ccccc21`: the “activity change, negative = inhibition” value was -6.51%.

Take `CCOc1cc(/C=N/NC(=O)CN2CCCCC2)ccc1O`: the “activity change, negative = inhibition” value was 3.39%.

As for `CCc1ccc(C(=O)CC2(O)C(=O)N(CCc3ccccc3)c3ccc(Br)cc32)cc1` (centres undefined), the “activity change, negative = inhibition” value is -0.823%.

For `Cc1nn(C(C)C(=O)Nc2ccc(C(C)C)cc2)c(=O)c2c1sc1ccccc12` (centres undefined), the “activity change, negative = inhibition” value is -10.5%.
